Reference: PubChem BioAssay (Tox21)
“And” between values parts separate entries of the source, which are not always exact repeats. Equal entries are not always repeated. Results filed as inconclusive are left out. The source made the active and inactive calls. Unless noted, calls follow the shape of the full dose curve.

What was measured:
[1] = Nuclear factor erythroid 2-related factor 2/antioxidant responsive element (Nrf2/ARE) small molecule agonists: qHTS cell viability counter screen in human keratinocytes (AID 1919968; active = well fitted cell-killing curve with a large enough effect in the repeat runs; also: nearly all actives have a fitted effect of over 55% in size; also: potency is read from the fitted curve at half-maximal effect)
Outline: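 Cells of the KeratinoSens line were plated at 1,500 per well and left for 5 h before compound transfer from DMSO stocks. After a 23 h incubation (37 C, 5% CO2), CellTiter-Fluor was added. Signal was taken as fluorescence intensity 1 h later.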

[2] = Nuclear factor erythroid 2-related factor 2/antioxidant responsive element (Nrf2/ARE) small molecule agonists: luciferase reporter gene qHTS assay in human keratinocytes (AID 1919969); also: nearly all actives have a fitted effect of over 35% in size
[3] = target: Gonadotropin-releasing hormone receptor (Homo sapiens) (UniProt P30968); experiment: Human gonadotropin-releasing hormone receptor (GnRHR) small molecule agonists, calcium flux assay in GnRHR-HEK293 cells (AID 1920063); also: nearly all actives have a fitted effect of over 35% in size; also: potency is read from the fitted curve at half-maximal effect
Gonadotropin-releasing hormone receptor (Homo sapiens), sequence (P30968 whole entry, looked up): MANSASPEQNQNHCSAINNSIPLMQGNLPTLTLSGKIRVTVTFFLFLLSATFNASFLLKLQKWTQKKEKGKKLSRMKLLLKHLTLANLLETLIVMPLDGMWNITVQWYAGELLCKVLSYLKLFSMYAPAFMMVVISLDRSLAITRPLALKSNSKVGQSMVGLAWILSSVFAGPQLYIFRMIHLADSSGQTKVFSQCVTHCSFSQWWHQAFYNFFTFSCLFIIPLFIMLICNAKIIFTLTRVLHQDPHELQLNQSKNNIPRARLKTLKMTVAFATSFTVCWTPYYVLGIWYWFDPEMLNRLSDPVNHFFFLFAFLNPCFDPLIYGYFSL
Outline: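 Compounds dissolved in DMSO are pin-transferred onto dye-loaded GnRHR-HEK293 cells, which were seeded 18 h before at 37 C/5% CO2. Calcium signal is read as fluorescence intensity at 1 s intervals for 3 min.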

[4] = G protein-coupled receptor (GPCR) small molecule agonists, calcium flux assay: HEK293 wild type cell line counter screen (AID 1920065)
Outline: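 Tox21 10K compounds, 15 concentrations each in triplicate, pin-transferred in DMSO onto dye-loaded cells; kinetic read at 480/540 nm for 3 min, 1 s intervals.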

[5] = p53 small molecule agonists, cell-based qHTS assay with human liver microsomes (AID 1963577)
Outline: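 p53RE-bla reporter cells were pre-incubated 5 h at 37 C, then treated with compounds plus human liver microsomes (0.5 mg/mL final) and NADPH (0.5 mg/mL final) for 16 h at 37 C. Beta-lactamase activity was read by LiveBLAzer fluorescence after 2 h at room temperature.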

[6] = p53 small molecule agonists, cell-based qHTS assay with rat liver microsomes (AID 1963578)
Outline: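 p53RE-bla cells were exposed to compounds together with rat liver microsomes (0.5 mg/mL final) and NADPH (0.5 mg/mL final) for 16 h at 37 C, then read by LiveBLAzer beta-lactamase fluorescence after 2 h at room temperature.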

[7] = p53 small molecule agonists, cell-based qHTS assay with human liver microsomes: qHTS cell viability counter screen (AID 1963579); also: nearly all actives have a fitted effect of over 45% in size
Outline: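 p53RE-bla cells (4,000/well) were pre-incubated 5 h at 37 C, then given compounds in DMSO plus human liver microsomes (0.5 mg/mL final) and NADPH (0.5 mg/mL final) for 16 h at 37 C. Viability was read by CellTiter-Glo luminescence.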

[8] = p53 small molecule agonists, cell-based qHTS assay with rat liver microsomes: qHTS cell viability counter screen (AID 1963580); also: nearly all actives have a fitted effect of over 45% in size
Outline: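 After the beta-lactamase ratio was read, CellTiter-Glo was added to the same wells and luminescence measured at 30 min; cells had been treated 16 h at 37 C with compounds, rat liver microsomes and NADPH (0.5 mg/mL final each).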

[9] = p53 small molecule agonists, cell-based qHTS assay: qHTS cell viability counter screen (AID 1963581); also: nearly all actives have a fitted effect of over 45% in size
Outline: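 ATP content measured by luminescence in HCT-116 p53RE-bla cells treated 16 h at 37 C, same wells as the reporter screen.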

[10] = target: 5-hydroxytryptamine receptor 2A (Homo sapiens) (UniProt P28223); experiment: 5-hydroxytryptamine receptor 2A (HTR2A) small molecule antagonists, cell-based qHTS assay (AID 1963586); also: nearly all actives have a fitted effect of over 45% in size
5-hydroxytryptamine receptor 2A (Homo sapiens), sequence (P28223 whole entry, looked up): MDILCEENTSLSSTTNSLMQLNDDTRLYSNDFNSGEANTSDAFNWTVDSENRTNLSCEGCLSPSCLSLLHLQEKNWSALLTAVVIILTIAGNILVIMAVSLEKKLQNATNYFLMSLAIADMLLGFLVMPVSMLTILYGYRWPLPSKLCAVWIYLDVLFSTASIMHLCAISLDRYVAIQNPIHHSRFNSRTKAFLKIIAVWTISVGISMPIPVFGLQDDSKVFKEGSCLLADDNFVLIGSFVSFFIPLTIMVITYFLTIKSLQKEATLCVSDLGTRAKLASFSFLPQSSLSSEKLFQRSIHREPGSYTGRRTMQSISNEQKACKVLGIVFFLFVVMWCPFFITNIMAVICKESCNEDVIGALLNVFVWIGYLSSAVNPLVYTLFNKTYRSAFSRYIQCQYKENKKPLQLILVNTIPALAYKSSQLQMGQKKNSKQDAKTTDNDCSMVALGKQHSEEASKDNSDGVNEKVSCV
Outline: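 CHO cells stably expressing human HTR2A were plated for 18 h at 37 C, then loaded with calcium dye for 1 h. Compounds were preincubated 5 min at room temperature before DOI (4 nM solution) was added. Kinetic fluorescence was read for 3 min.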

[11] = target: 5-hydroxytryptamine receptor 2A (Homo sapiens) (UniProt P28223); experiment: 5-hydroxytryptamine receptor 2A (HTR2A) small molecule agonists, cell-based qHTS assay (AID 1963587); also: nearly all actives have a fitted effect of over 30% in size
Outline: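 CHO cells stably expressing human HTR2A, plated 18 h, loaded with calcium dye 1 h at 37 C. Agonist mode: compounds added and intracellular calcium fluorescence recorded kinetically for 2 min at 1 sec intervals.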

[12] = target: Muscarinic acetylcholine receptor M1 (Homo sapiens) (UniProt P11229); experiment: Cholinergic receptor muscarinic 1 (CHRM1) small molecule antagonists, cell-based qHTS assay (AID 1963588); also: nearly all actives have a fitted effect of over 40% in size
Muscarinic acetylcholine receptor M1 (Homo sapiens), sequence (P11229 whole entry, looked up): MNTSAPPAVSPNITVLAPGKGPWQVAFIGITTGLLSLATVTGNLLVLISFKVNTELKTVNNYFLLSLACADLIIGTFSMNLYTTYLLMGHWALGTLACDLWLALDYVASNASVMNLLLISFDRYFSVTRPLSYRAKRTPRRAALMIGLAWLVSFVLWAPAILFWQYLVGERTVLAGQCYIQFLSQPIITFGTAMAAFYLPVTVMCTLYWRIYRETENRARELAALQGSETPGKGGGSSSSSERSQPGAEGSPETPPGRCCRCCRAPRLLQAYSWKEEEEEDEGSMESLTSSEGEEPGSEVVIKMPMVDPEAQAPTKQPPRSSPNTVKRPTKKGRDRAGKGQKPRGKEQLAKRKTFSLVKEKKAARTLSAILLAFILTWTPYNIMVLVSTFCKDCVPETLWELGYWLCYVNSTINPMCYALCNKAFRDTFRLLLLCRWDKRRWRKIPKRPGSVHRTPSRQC
Outline: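 Compounds were tested at 15 concentrations in three independent runs. Dye-loaded CHRM1-CHO cells were exposed 5 min at room temperature before stimulation by acetylcholine added at 50nM. Intracellular calcium was read kinetically on FDSS for 3 min.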

[13] = target: Muscarinic acetylcholine receptor M1 (Homo sapiens) (UniProt P11229); experiment: Cholinergic receptor muscarinic 1 (CHRM1) small molecule agonists, cell-based qHTS assay (AID 1963589); also: nearly all actives have a fitted effect of over 35% in size
Outline: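 Homogeneous fluorescence calcium flux, agonist mode. Human M1-expressing CHO cells; compound dosed at 15 concentrations, three independent runs; signal sampled every 1 sec.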

[14] = cAMP Responsive Elements (CRE) small molecule agonists, cell-based qHTS assay (AID 1963590)
Outline: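 HEK 293T cells stably bearing CRE-bla were plated at 2,000 cells per well and rested 18 h. Compounds, positive controls or DMSO were added for 3 h at 37 C. LiveBLAzer B/G substrate was then loaded for 2 h at room temperature.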

[15] = cAMP Responsive Elements (CRE) small molecule antagonists, cell-based qHTS assay (AID 1963591; active = well fitted inhibition curve with a large enough effect in the signal ratio in the repeat runs, not every such curve was filed as active; the % refers to the signal ratio)
Outline: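 First, CRE-bla HEK293T cells settled 18 h at 37 C. Next, compound and 0.25 uM final NKH477 were applied for 3 h. Last, LiveBLAzer B/G substrate was loaded for 2 h at room temperature.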

[16] = target: Beta-2 adrenergic receptor (Homo sapiens) (UniProt P07550); experiment: Adrenergic beta2 receptor (ADRB2) small molecule antagonists, cell-based qHTS assay (AID 1963592); also: series mostly up to about 92 µM; nearly all actives have a fitted effect of over 50% in size
Beta-2 adrenergic receptor (Homo sapiens), sequence (P07550 whole entry, looked up): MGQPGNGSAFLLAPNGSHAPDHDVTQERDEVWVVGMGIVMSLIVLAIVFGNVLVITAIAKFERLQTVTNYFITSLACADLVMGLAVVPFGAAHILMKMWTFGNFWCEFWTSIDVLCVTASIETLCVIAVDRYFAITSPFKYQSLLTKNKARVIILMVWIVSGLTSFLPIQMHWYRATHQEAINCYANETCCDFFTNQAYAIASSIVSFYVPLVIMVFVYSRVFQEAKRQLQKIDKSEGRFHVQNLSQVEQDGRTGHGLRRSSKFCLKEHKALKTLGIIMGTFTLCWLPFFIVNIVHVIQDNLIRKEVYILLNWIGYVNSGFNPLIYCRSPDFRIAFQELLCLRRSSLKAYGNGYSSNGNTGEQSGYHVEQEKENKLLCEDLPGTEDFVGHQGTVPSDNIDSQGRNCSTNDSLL
Outline: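 Assay format: CHO-ADRB2 cells, 18-20hr seeding at 37C/5% CO2, then compound plus 1nM isoproterenol agonist mix for 0.5hr RT. Homogeneous time-resolved fluorescence cAMP detection after 1hr, expressed as 665/615 nm ratio.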

[17] = p53 small molecule agonists, cell-based qHTS assay (AID 1963582; active = well fitted activation curve with a large enough effect in the signal ratio in the repeat runs, not every such curve was filed as active; the % refers to the signal ratio)
Outline: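 16 h compound exposure (37 C) of p53 response element–bla cells, preceded by 5 h recovery at 37 C/5% CO2; read-out via LiveBLAzer B/G FRET substrate, 2 h RT, fluorescence intensity.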

[18] = target: D(2) dopamine receptor (Homo sapiens) (UniProt P14416); experiment: Dopamine D2 receptor (DRD2) small molecule agonists, cell-based qHTS assay (AID 1963594); also: nearly all actives have a fitted effect of over 35% in size; also: potency is read from the fitted curve at half-maximal effect
D(2) dopamine receptor (Homo sapiens), sequence (P14416 whole entry, looked up): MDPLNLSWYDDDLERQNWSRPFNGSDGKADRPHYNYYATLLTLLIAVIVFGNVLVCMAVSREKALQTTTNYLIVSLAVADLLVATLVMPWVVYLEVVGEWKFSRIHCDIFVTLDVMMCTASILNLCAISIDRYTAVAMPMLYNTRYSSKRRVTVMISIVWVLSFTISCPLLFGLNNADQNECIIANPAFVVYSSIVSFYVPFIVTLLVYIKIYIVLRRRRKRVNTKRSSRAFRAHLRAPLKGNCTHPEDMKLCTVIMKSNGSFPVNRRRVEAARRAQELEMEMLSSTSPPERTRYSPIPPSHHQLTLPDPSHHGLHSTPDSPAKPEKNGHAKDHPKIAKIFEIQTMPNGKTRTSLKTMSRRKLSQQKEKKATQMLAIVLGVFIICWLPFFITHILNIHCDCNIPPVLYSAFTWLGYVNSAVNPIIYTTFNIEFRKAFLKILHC
Outline: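 HEK293 cells stably expressing human DRD2, pre-treated with PDE inhibitor Ro20-1724 (0.1 mM final) and compound 10 min at room temperature, then stimulated with NKH477 (200nM […]) for 30 min. cAMP read by HTRF (665/620 nm).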

[19] = target: D(2) dopamine receptor (Homo sapiens) (UniProt P14416); experiment: Dopamine D2 receptor (DRD2) small molecule antagonists, cell-based qHTS assay (AID 1963595; active = well fitted inhibition curve with a large enough effect in the signal ratio in the repeat runs, with a control signal flat; the % refers to the signal ratio; also: potency is read from the fitted curve at half-maximal effect)
Outline: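 Stable D2 receptor HEK293 line, 24 h after seeding. Compound preincubated 10 min, then quinpirole (12 nM) with forskolin analogue NKH477 (200 nM), 30 min, room temperature. Detection by time-resolved FRET of cAMP.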

[20] = target: Beta-2 adrenergic receptor (Homo sapiens) (UniProt P07550); experiment: Adrenergic beta2 receptor (ADRB2) small molecule agonists, cell-based qHTS assay (AID 1963593);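 also: CHO cells stably overexpressing human ADRB2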
Outline: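 CHO cells stably over-expressing ADRB2 were plated overnight at 37C, then dosed with compounds plus a stimulation mix containing 100uM IBMX and 25uM Ro-20-1724 for 0.5hr at room temperature. cAMP was measured by HTRF competition, 1hr.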

Measured: Potency

O=c1[nH]c(=O)c2ccccc2o1
not listed: [17] | [18] | [19] | [20]
inactive: all other assays above

C=C(C)C(=O)OCCOCCOCCOC(=O)C(=C)C
not listed: [8] | [14] | [15] | [20]
inactive: all other assays above

O=C1CCC(=O)O1
not listed: [7]
inactive: all other assays above

CC(=O)CC(=O)Nc1ccccc1C
not listed: [3]
inactive: all other assays above

C=C(C)C(=O)NCCCN(C)C
not listed: [3]
inactive: all other assays above

Cc1cccc(C)c1NC(=O)CC12CCCN1CCC2
not listed: [5] | [9] | [11] | [19]
inactive: all other assays above

CCCCCC1CCCC(=O)O1 (stereo not given)
not listed: [3] | [20]
inactive: all other assays above

O=C(NCC1CCCCN1)c1cc(OCC(F)(F)F)ccc1OCC(F)(F)F (stereo not given)
not listed: [5] | [6] | [7] | [8] | [18] | [19] | [20]
inactive: all other assays above

CC(=O)OCC(=O)[C@@]1(O)CC[C@H]2[C@@H]3CCC4=CC(=O)C=C[C@]4(C)[C@H]3[C@@H](O)C[C@@]21C
not listed: [4] | [5] | [6] | [11] | [12] | [13] | [16] | [17]
inactive: all other assays above

C1CSCCS1
not listed: [5]
inactive: all other assays above

c1ccsc1
not listed: [4] | [11] | [13]
inactive: all other assays above

Cc1cccc(N(C)C)c1
not listed: [3]
inactive: all other assays above

COC(=O)c1ccccc1C(=O)O
not listed: [3]
inactive: all other assays above

O=S1(=O)OC(c2ccc(O)cc2)(c2ccc(O)cc2)c2ccccc21
active: [1] 24.3 µM
not listed: [5] | [6] | [12] | [15] | [17]
inactive: all other assays above

[O]=[Zr]
not listed: [4] | [9] | [14] | [20]
inactive: all other assays above

O=C(O)c1cccc(Cl)c1Cl
not listed: [5] | [13] | [19]
inactive: all other assays above

NC[C@H](O)c1ccc(O)c(O)c1
active: [3] 19 µM | [18] 16.6 µM
not listed: [5] | [6] | [14] | [16] | [17] | [19] | [20]
inactive: all other assays above

COC(=O)/C=C(/C)N
not listed: [5] | [12]
inactive: all other assays above

OCCN1CCNCC1
not listed: [3]
inactive: all other assays above

CC(Cl)COP(=O)(OCC(C)Cl)OCC(C)Cl (stereo not given)
not listed: [6]
inactive: all other assays above

CCCCc1ccc2cccc(S(=O)(=O)O)c2c1
not listed: [6] | [13]
inactive: all other assays above

O=C1c2ccccc2CCc2ccccc21
not listed: [5] | [6] | [15] | [17] | [20]
inactive: all other assays above

CCC(COC(=O)CCS)(COC(=O)CCS)COC(=O)CCS
not listed: [6] | [13] | [20]
inactive: all other assays above

Cn1cnc2c(F)c(Nc3ccc(Br)cc3Cl)c(C(=O)NOCCO)cc21
not listed: [4] | [15]
inactive: all other assays above

CNCCS(=O)(=O)O
not listed: [3]
inactive: all other assays above

CC(C)(C)NCC(O)c1ccc(O)c(CO)c1 (stereo not given)
inactive: [1] | [2] | [4] | [9] | [17]
active: [3] 0.0301 µM | [19] 962 nM and 750 nM

CCCCCCCCCCCC(=O)OCC(C)OC(=O)CCCCC(=O)O (stereo not given)
not listed: [3] | [19] | [20]
inactive: all other assays above
